Records with an inconclusive call do not appear. Calls of active or inactive are those of the source. The call rests on the fitted dose curve; in most records, active means well fitted curve in the direction sought with a large enough effect; inconclusive means small, poorly fitted or top-dose-only effect, or another doubt; inactive means no such curve, though single readings can be large; an effect the other way counts as inactive or inconclusive.
Tests used:
[1] = target: Rap guanine nucleotide exchange factor 3 (Homo sapiens) (UniProt O95398); test: Confirmatory qHTS for agonist of cAMP-regulated guanine nucleotide exchange factor 3 (EPAC1) (AID 1645881);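 further: EPAC1 catalysed release of BODIPY-GDP from Rap1B seen as fluorescence loss; 100% = effect of cAMP agonist control; nearly all actives have a fitted effect of over 75% in size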
Chain of Rap guanine nucleotide exchange factor 3 (Homo sapiens) (O95398 whole entry, looked up): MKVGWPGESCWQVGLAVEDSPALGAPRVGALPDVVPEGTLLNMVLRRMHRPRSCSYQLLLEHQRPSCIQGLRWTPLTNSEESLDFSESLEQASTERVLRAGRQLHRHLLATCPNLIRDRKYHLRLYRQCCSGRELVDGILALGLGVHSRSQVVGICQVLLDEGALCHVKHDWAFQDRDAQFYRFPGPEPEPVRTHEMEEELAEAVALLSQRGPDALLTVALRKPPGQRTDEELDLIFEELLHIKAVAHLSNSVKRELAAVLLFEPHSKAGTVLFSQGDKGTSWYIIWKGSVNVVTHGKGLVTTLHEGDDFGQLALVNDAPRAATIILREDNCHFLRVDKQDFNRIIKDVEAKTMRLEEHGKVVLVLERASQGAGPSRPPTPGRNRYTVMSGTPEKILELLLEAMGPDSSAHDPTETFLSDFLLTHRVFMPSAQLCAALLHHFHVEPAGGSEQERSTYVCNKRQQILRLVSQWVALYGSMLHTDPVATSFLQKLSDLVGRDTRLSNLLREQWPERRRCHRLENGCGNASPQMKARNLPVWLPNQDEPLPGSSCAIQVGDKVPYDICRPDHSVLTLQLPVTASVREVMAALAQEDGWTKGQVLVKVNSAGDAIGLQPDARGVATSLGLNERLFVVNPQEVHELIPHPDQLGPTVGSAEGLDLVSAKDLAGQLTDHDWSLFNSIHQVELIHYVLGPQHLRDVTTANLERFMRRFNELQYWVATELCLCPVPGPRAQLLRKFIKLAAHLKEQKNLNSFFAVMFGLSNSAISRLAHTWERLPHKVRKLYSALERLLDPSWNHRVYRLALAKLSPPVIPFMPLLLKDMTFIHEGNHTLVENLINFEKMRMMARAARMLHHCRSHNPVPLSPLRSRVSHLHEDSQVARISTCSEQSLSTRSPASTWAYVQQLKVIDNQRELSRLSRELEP

[2] = target: Rap guanine nucleotide exchange factor 4 (Homo sapiens) (UniProt Q8WZA2); test: Confirmatory qHTS for agonist of cAMP-regulated guanine nucleotide exchange factor 4 (EPAC2) (AID 1645884);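 further: nucleotide exchange releases bodipy-GDP from Rap1 and this lowers its fluorescence; on the % scale 0 is the no-effect control and ±100 the full control effect; nearly all actives have a fitted effect of over 65% in size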
Chain of Rap guanine nucleotide exchange factor 4 (Homo sapiens) (Q8WZA2 whole entry, looked up): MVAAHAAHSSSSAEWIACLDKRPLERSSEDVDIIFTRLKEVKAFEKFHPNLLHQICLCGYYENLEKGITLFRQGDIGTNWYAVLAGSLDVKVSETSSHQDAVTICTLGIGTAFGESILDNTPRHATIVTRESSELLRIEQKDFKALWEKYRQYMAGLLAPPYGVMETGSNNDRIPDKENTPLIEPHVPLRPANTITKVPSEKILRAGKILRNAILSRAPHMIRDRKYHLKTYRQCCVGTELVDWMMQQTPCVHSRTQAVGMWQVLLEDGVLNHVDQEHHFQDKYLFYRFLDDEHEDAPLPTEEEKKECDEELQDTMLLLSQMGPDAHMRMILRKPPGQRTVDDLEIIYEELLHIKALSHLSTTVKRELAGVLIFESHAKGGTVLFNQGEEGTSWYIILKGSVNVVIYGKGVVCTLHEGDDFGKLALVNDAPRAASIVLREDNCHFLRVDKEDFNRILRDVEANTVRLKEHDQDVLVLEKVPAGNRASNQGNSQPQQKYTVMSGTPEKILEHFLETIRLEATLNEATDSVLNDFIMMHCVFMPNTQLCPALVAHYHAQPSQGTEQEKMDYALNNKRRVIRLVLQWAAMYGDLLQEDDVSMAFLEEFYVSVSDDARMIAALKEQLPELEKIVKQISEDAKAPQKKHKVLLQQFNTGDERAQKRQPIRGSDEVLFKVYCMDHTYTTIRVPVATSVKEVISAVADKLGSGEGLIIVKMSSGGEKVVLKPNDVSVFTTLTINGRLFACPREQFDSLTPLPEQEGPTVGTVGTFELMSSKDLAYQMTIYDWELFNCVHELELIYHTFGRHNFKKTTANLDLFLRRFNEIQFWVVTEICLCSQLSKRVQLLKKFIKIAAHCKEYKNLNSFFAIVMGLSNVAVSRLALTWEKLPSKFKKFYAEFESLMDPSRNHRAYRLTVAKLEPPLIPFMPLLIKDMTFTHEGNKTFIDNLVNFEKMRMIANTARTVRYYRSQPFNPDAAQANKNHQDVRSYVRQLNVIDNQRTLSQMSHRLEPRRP

[3] = target: Rap guanine nucleotide exchange factor 4 (Homo sapiens) (UniProt Q8WZA2); test: Confirmatory qHTS for antagonist of cAMP-regulated guanine nucleotide exchange factor 4 (EPAC2) (AID 1645885); further: nearly all actives have a fitted effect of over 25% in size; further: potency means the concentration at half of the fitted maximal effect; on activity change, negative = inhibition: on the % scale 0 is the no-effect control and ±100 the full control effect
[4] = target: Rap guanine nucleotide exchange factor 3 (Homo sapiens) (UniProt O95398); test: Counterscreen qHTS for antagonist of cAMP-regulated guanine nucleotide exchange factor 3 (EPAC1) (AID 1645888);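 further: fluorescence loss as bound BODIPY-GDP is released from Rap1B; % of control where 0% means no effect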
In short: (§1)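 Rap1B–BODIPY-GDP (250 nM) with 50 uM GDP; compounds pin-transferred to 9.74 nM–152 uM final (activator) or from 7.32 nM upwards (inhibitor). Fluorescence Ex/Em 480/540 nm read at 5 and 30 min, then after adding cAMP or buffer, at room temperature.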

[5] = target: Rap guanine nucleotide exchange factor 3 (Homo sapiens) (UniProt O95398); test: Counterscreen qHTS for agonist of cAMP-regulated guanine nucleotide exchange factor 3 (EPAC1) (AID 1645889); further: % of control where 0% means no effect; nearly all actives have a fitted effect of over 40% in size
In short: as §1

COc1ccc(OC)c(CCNC(=O)c2ccc(CS(=O)(=O)c3ccc(Br)cc3)o2)c1
inactive: Potency [1] | Potency [2] | Potency [3] | Potency [4] | Potency [5]

CC(C)(C)c1ccc(OCc2ccc(C(=O)N/N=C/c3ccc(O)c(O)c3)cc2)cc1
inactive: Potency [1] | activation [2] -9.36% [at 17.1 µM, percent relative to cAMP agonist control] | Potency [3] | activity change, negative = inhibition [4] -20.9% [at 30.8 µM] | activation [5] 10.5% [at 30.8 µM]

CCOC(=O)C(NS(=O)(=O)c1ccc(C)cc1)(C(F)(F)F)P(=O)(OCC(C)C)OCC(C)C (stereo not given)
inactive: Potency [1] | Potency [2] | Potency [3] | Potency [4] | Potency [5]

CCN(CC)c1ccc(/C=C2/C(=O)c3ccc(C(=O)O)cc3C2=O)cc1
inactive: Potency [1] | activation [2] 4.11% [at 17.1 µM, percent relative to cAMP agonist control] | Potency [3] | activity change, negative = inhibition [4] 8.07% [at 30.8 µM] | activation [5] 9.24% [at 30.8 µM]

O=C(NCC(c1ccco1)N1CCCC1)c1ccccc1Sc1ccc(C(F)(F)F)cc1[N+](=O)[O-] (stereo not given)
inactive: Potency [1] | Potency [2] | Potency [3] | Potency [4] | Potency [5]

CCc1ccc(N=Nc2ccc(O)c3[nH]cnc23)cc1
inactive: Potency [1] | Potency [2] | Potency [3] | Potency [4] | Potency [5]

COc1ccc(S(=O)(=O)NC(=O)C2(C)CCN2C(=O)C2(c3ccccc3)CCCC2)cc1 (stereo not given)
inactive: Potency [1] | activation [2] -3.86% [at 17.1 µM, percent relative to cAMP agonist control] | Potency [3] | activity change, negative = inhibition [4] -2.65% [at 30.8 µM] | activation [5] -0.406% [at 30.8 µM]

O=C(C1CC1)N1CCCC(c2ccc(Cl)cc2)=N1
inactive: Potency [1] | activation [2] -19.8% [at 17.1 µM, percent relative to cAMP agonist control] | Potency [3] | activity change, negative = inhibition [4] -19% [at 30.8 µM] | activation [5] -0.772% [at 30.8 µM]

O=C(CCN1C(=O)S/C(=C\c2ccc(Cl)cc2)C1=O)Nc1ccc(C(=O)O)cc1
inactive: Potency [1] | Potency [2] | Potency [3] | Potency [4] | Potency [5]

CNC(=S)N1CCc2cc(OC)c(OC)cc2C1COc1ccc(F)cc1 (stereo not given)
inactive: Potency [1] | activation [2] 0% [at 17.1 µM, percent relative to cAMP agonist control] | Potency [3] | activity change, negative = inhibition [4] -1.54% [at 30.8 µM] | activation [5] 46.8% [at 30.8 µM]

Cc1ccc(CN(C(=O)COc2cc(C)c(Cl)c(C)c2)c2ccccn2)o1
inactive: Potency [1] | Potency [2] | Potency [3] | Potency [4] | Potency [5]

Cc1nn(-c2ccc(F)cc2)c(-n2cccc2)c1C(=O)N1CCN(c2ccc(F)cc2)CC1
inactive: Potency [1] | Potency [2] | outcome [3] inactive [at 12.7 µM] | Potency [4] | Potency [5]

C/C(=N\NC(=O)c1cc2ccccc2cc1O)c1ccc(C)o1
inactive: Potency [1] | activation [2] -0.964% [at 17.1 µM, percent relative to cAMP agonist control] | Potency [3] | activity change, negative = inhibition [4] -5.69% [at 30.8 µM] | activation [5] 28.4% [at 30.8 µM]

CCN(C(=O)Cn1c(=O)oc2cc(Cl)ccc21)c1cccc(C(F)(F)F)c1
inactive: Potency [1] | Potency [2] | Potency [3] | Potency [4] | Potency [5]

O=[N+]([O-])c1ccc(NS(=O)(=O)c2ccc(Cl)c(Cl)c2)cc1
inactive: Potency [1] | Potency [2] | Potency [3] | Potency [4] | Potency [5]

O=C(Nc1ccc(NC(=O)c2ccco2)c(Cl)c1)c1ccc2c(c1)OCCO2
inactive: Potency [1] | Potency [2] | Potency [3] | Potency [4] | Potency [5]

N#Cc1c(SCC(=O)Nc2nncs2)sc2c(O)cc(=O)[nH]c12
inactive: Potency [1] | Potency [2] | Potency [3] | Potency [4] | Potency [5]

Cc1ccc(/C=N/N2CCN(Cc3cccc4ccccc34)CC2)o1
inactive: Potency [1] | Potency [2] | Potency [3] | Potency [4] | Potency [5]

CCOP(=O)(OCC)C(Cc1ccc(OC)c(OC)c1)N=C(c1ccccc1)c1ccccc1 (stereo not given)
inactive: Potency [1] | activation [2] 4.61% [at 17.1 µM, percent relative to cAMP agonist control] | Potency [3] | activity change, negative = inhibition [4] -11.3% [at 30.8 µM] | activation [5] 17.1% [at 30.8 µM]

Cc1cccc(Cn2c(=O)oc3ccc(C)cc32)c1
inactive: Potency [1] | activation [2] 1.77% [at 17.1 µM, percent relative to cAMP agonist control] | Potency [3] | activity change, negative = inhibition [4] 0.42% [at 30.8 µM] | activation [5] 19.6% [at 30.8 µM]

Cn1cc(S(=O)(=O)Nc2cccc(F)c2)c(=O)n(C)c1=O
inactive: Potency [1] | activation [2] 0% [at 17.1 µM, percent relative to cAMP agonist control] | Potency [3] | activity change, negative = inhibition [4] -13.5% [at 30.8 µM] | activation [5] -7.11% [at 30.8 µM]

Cc1ccc(NC(=O)CCC(=O)c2cccs2)nc1
inactive: Potency [1] | activation [2] 3.39% [at 17.1 µM, percent relative to cAMP agonist control] | Potency [3] | activity change, negative = inhibition [4] -8.32% [at 30.8 µM] | activation [5] 21.4% [at 30.8 µM]

CN(c1ccccc1)c1ccc(/C=C(\CCC(=O)O)c2nc3ccccc3s2)cc1[N+](=O)[O-]
inactive: Potency [1] | Potency [2] | Potency [3] | Potency [4] | Potency [5]

CCC(=C(c1ccc(OC)cc1)c1ccc(OC)cc1)c1cn(CC(O)CN2CCN(C)CC2)c2ccccc12 (stereo not given)
inactive: Potency [1] | activation [2] 8.96% [at 17.1 µM, percent relative to cAMP agonist control] | Potency [3] | activity change, negative = inhibition [4] -21.5% [at 30.8 µM] | activation [5] 25.5% [at 30.8 µM]

Cc1nnc2ccc(-c3ccc(NC(=O)Cc4cccs4)cc3)nn12
inactive: Potency [1] | activation [2] -1.11% [at 17.1 µM, percent relative to cAMP agonist control] | Potency [3] | activity change, negative = inhibition [4] -8.86% [at 30.8 µM] | activation [5] 9.02% [at 30.8 µM]

Cc1cc(Cl)ccc1OC(C)C(=O)Nc1ccc(C(=O)Nc2ccccc2C(=O)O)cc1 (stereo not given)
inactive: Potency [1] | Potency [2] | Potency [3] | Potency [4] | Potency [5]

O=C(NN1C(=O)/C(=C/C=C/c2ccco2)SC1=S)c1ccncc1
inactive: Potency [1] | Potency [2] | Potency [3] | Potency [4] | Potency [5]

CCCCN(Cc1ccccc1)C(=O)c1oc(=O)c2ccccc2c1-c1ccc(C)cc1
inactive: Potency [1] | Potency [2] | Potency [3] | Potency [4] | Potency [5]

Cc1cc(Cl)ccc1OCCCC(=O)OCC(=O)c1c(N)n(C)c(=O)n(C)c1=O
inactive: Potency [1] | activation [2] 11.9% [at 17.1 µM, percent relative to cAMP agonist control] | Potency [3] | activity change, negative = inhibition [4] -16.7% [at 30.8 µM] | activation [5] 27.4% [at 30.8 µM]

COc1ccccc1/C=C1\SC(=S)N(CCC(=O)Nc2ccc(C(=O)O)c(O)c2)C1=O
inactive: Potency [1] | activation [2] 4.12% [at 17.1 µM, percent relative to cAMP agonist control] | Potency [3] | activity change, negative = inhibition [4] -13.3% [at 30.8 µM] | activation [5] 10.4% [at 30.8 µM]

O=[N+]([O-])c1cc2c(cc1CN1CCN(CCOCCO)CC1)OCO2
inactive: Potency [1] | Potency [2] | Potency [3] | Potency [4] | Potency [5]

Cc1cc(-c2ccc(C(C)C)c(S(=O)(=O)N3CCC(C)CC3)c2)on1
inactive: Potency [1] | activation [2] 8.04% [at 17.1 µM, percent relative to cAMP agonist control] | Potency [3] | activity change, negative = inhibition [4] -17.5% [at 30.8 µM] | activation [5] 0.648% [at 30.8 µM]

COC(=O)c1ccccc1NC(=O)Cn1nc(C(F)(F)F)c2c1CCCC2
inactive: Potency [1] | Potency [2] | outcome [3] inactive [at 12.7 µM] | Potency [4] | Potency [5]

Cc1ccc(-c2ccc(CN3C(CC(C)C)C(=O)N(Cc4cn(CCC5OCCO5)nn4)CCS3(=O)=O)cc2)cc1 (stereo not given)
inactive: Potency [1] | Potency [2] | Potency [3] | Potency [4] | Potency [5]

COc1cc(-c2cc(OC)c3c(C)oc(C)c3c(=O)c2)ccc1OC(=O)c1ccc(C)cc1
inactive: Potency [1] | Potency [2] | Potency [3] | Potency [4] | Potency [5]

CCOc1ncccc1C(=O)OC(C)C(=O)Nc1ccc(Cl)cn1 (stereo not given)
active: Potency [3] 0.213 µM
inactive: Potency [1] | activation [2] 7.63% [at 17.1 µM, percent relative to cAMP agonist control] | activity change, negative = inhibition [4] -16.3% [at 30.8 µM] | activation [5] 15.5% [at 30.8 µM]

Cc1cc(N2CCN(c3cccc(C(F)(F)F)c3)CC2)n2nc(-c3ccccc3C)nc2n1
inactive: Potency [1] | Potency [2] | Potency [3] | Potency [4] | Potency [5]

O=C(Nc1ccc(N2CCC(N3CCCCC3)CC2)c(C(=O)O)c1)c1ccc(Br)cc1
inactive: Potency [1] | Potency [2] | outcome [3] inactive; activator; fitted 1.6944 uM [at 12.7 µM] | Potency [4] | Potency [5]

CCn1c(C(=O)N2CCc3ccccc3C2)cc2sccc21
inactive: Potency [1] | Potency [2] | Potency [4] | Potency [5]
active: Potency [3] 53.6 µM

Cc1cccc(C(=O)c2c(N)sc3c2CCCC3)c1
inactive: Potency [1] | activation [2] -0.129% [at 17.1 µM, percent relative to cAMP agonist control] | Potency [3] | activity change, negative = inhibition [4] -3.46% [at 30.8 µM] | activation [5] 9.69% [at 30.8 µM]

O=C(O)c1ccccc1NC(c1ccccc1)c1ccc(Cl)cc1 (stereo not given)
inactive: Potency [1] | Potency [2] | Potency [3] | Potency [4] | Potency [5]

Source: PubChem BioAssay (NCATS)
